Data published in the supplement of paper PMC10849652.
The full data set covers some 7,900 targets. This sample favours those with a hit. About 0.6% of all pairs of compound and target were hits. Unmarked numbers belong to inactive results.

Tests used:
Assay in all cases: log2 fold change, soluble protein after heating vs DMSO (PISA); higher = thermal stabilisation; K562 cells, 10 uM, 30 min; active = over 0.2 and 3.5 SD of the protein, either way, in both replicates (recomputed)
[1] = compound: NC(=O)Nc1cc(-c2cccc(F)c2)sc1C(=O)N[C@H]1CCCNC1
Method in brief: (§1)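 K562 cells at 2×10^6 cells/mL were given 10 μM compound for 30 min. Aliquots then went through 3 min of heating across 48°C-58°C, were pooled, and were extracted in PBS with 0.5% NP-40 at 4°C, and the supernatant after 21,000xg for 90 min was quantified by TMTpro 16plex LC-MS/MS with channel sums equalised. Thermal stability relative to control samples, from duplicates, is given as log2 fold change.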

[2] = compound: NC(=O)c1cnc(N[C@@H]2CCCC[C@@H]2N)nc1Nc1cccc(-n2nccn2)c1
Method in brief: as §1

[3] = compound: NC1(c2ccc(-c3nc4ccn5c(=O)[nH]nc5c4cc3-c3ccccc3)cc2)CCC1
Method in brief: as §1

[4] = compound: NCC(=O)Nc1ccc(-n2nc(C(F)(F)F)cc2-c2ccc3c(ccc4ccccc43)c2)cc1
Method in brief: as §1

[5] = compound: Nc1ccccc1NC(=O)c1ccc(CNC(=O)OCc2cccnc2)cc1 [entinostat]
Method in brief: as §1

[6] = compound: O=C(CCCCCCC(=O)Nc1ccccc1)NO [vorinostat]
Method in brief: as §1

[7] = compound: O=C(CCCCCCNC(=O)c1cnc(N(c2ccccc2)c2ccccc2Cl)nc1)NO [citarinostat]
Method in brief: as §1

[8] = compound: O=C(O)c1ccc2c(c1)nc(Nc1cccc(Cl)c1)c1ccncc12 [silmitasertib]
Method in brief: as §1

[9] = compound: O=C1NC(=O)C(c2cnc3ccccn23)=C1c1cn2c3c(cc(F)cc13)CN(C(=O)N1CCCCC1)CC2
Method in brief: as §1

[10] = compound: c1cc(OCCN2CCCCC2)cc(-c2n[nH]c3ccc(-c4nnc[nH]4)cc23)c1
Method in brief: as §1

[11] = compound: c1cn2cc(-c3ccc4cn[nH]c4c3)nc(Nc3ccc(N4CCOCC4)cc3)c2n1 [entospletinib]
Method in brief: as §1

Sequence of UniProt Q9BTY2 (Q9BTY2 whole entry, looked up): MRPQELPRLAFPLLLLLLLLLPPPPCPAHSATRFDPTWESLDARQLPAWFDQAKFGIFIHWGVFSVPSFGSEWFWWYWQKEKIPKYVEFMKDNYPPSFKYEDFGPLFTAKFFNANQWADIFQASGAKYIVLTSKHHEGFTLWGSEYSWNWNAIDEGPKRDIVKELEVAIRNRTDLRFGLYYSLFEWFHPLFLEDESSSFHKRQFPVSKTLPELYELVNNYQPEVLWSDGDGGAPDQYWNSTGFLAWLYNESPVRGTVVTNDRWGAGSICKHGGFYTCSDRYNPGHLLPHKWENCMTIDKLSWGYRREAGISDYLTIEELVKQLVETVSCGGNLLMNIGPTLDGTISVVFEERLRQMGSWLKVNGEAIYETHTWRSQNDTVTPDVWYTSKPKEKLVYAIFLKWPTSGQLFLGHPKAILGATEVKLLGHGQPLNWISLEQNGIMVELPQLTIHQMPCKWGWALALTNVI
Sequence of UniProt Q9Y6M1 (Q9Y6M1 whole entry, looked up): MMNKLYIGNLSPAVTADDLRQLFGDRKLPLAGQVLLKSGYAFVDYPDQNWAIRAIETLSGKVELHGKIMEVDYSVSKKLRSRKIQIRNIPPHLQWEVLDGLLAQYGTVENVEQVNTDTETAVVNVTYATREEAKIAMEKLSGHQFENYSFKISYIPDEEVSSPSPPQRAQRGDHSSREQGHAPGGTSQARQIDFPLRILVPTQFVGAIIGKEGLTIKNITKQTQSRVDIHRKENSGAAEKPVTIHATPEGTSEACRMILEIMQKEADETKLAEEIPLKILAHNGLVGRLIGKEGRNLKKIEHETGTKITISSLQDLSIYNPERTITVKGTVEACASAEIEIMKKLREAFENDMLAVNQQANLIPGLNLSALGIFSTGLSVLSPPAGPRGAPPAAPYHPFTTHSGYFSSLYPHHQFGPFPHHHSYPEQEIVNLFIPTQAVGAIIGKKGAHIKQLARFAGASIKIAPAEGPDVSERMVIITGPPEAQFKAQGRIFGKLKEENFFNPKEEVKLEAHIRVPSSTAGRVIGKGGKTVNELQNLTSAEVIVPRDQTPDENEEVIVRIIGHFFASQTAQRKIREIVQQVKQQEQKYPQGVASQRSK
Sequence of UniProt P22087 (P22087 whole entry, looked up): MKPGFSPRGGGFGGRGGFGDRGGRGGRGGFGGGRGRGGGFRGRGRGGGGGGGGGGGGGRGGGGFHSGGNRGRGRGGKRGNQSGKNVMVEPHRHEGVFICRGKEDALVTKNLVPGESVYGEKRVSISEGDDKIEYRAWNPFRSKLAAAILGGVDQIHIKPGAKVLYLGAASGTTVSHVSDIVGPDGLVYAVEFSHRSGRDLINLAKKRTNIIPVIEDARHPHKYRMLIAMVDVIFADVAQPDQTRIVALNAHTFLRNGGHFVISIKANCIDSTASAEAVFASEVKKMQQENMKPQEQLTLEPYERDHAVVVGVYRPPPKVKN
Sequence of UniProt Q06546 (Q06546 whole entry, looked up): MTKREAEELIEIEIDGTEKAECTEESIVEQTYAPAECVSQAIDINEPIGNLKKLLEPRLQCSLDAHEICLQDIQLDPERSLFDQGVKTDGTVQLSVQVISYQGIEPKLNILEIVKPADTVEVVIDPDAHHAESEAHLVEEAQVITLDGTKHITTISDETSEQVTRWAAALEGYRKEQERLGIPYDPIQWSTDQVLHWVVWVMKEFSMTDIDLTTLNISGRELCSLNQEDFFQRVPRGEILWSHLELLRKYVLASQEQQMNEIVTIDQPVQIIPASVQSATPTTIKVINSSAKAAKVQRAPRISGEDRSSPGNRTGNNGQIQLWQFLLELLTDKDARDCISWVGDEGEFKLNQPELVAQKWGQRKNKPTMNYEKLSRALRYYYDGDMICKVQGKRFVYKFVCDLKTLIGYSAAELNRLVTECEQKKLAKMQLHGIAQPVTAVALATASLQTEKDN
Sequence of UniProt O95363 (O95363 whole entry, looked up): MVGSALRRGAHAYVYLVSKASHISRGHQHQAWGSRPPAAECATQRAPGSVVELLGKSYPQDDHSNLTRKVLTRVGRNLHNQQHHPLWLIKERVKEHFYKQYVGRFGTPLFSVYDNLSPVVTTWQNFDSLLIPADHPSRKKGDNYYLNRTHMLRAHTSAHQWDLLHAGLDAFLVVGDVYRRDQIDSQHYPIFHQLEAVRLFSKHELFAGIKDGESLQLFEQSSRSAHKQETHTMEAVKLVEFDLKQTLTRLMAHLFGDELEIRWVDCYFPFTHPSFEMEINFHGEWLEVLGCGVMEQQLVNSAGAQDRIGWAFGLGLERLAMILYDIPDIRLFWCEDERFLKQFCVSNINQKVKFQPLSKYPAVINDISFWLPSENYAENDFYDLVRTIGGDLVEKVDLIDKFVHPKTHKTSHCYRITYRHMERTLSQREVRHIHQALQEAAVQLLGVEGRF
Sequence of UniProt Q96LB3 (Q96LB3 whole entry, looked up): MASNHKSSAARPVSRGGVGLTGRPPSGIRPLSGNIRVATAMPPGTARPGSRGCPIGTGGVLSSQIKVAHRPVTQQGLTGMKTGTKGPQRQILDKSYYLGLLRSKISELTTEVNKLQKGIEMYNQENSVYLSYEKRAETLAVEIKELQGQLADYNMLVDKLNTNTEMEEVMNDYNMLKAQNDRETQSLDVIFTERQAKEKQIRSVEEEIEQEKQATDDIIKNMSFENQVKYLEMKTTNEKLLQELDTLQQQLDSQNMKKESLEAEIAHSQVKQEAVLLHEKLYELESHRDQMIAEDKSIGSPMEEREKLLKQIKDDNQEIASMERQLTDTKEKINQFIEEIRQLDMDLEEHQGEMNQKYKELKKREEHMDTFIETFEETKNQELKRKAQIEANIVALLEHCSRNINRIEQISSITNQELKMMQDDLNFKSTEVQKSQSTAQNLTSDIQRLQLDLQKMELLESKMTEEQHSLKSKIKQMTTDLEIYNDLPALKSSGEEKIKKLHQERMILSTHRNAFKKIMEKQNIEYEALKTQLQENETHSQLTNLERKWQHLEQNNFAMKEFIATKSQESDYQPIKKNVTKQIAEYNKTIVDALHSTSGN
Sequence of UniProt Q9P2H3 (Q9P2H3 whole entry, looked up): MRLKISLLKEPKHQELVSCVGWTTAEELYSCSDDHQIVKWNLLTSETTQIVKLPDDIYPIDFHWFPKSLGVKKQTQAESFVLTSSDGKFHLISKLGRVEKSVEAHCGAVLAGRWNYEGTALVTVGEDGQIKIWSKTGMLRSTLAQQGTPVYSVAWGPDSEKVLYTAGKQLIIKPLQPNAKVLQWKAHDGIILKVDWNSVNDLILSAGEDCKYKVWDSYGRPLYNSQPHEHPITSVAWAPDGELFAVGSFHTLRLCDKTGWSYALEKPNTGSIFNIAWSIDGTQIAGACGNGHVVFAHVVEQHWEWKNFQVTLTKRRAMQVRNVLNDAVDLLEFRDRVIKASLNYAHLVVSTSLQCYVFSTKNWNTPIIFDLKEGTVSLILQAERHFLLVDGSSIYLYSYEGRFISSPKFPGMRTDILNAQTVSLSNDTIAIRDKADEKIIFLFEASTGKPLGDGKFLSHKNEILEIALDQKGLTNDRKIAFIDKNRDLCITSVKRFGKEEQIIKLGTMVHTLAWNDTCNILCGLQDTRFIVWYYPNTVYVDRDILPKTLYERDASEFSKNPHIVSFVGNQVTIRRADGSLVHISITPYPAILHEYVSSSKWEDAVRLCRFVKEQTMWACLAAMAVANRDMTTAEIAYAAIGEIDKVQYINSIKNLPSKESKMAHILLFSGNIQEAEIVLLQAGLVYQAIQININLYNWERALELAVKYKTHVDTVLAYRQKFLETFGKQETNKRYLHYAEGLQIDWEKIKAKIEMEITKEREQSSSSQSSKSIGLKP
Sequence of UniProt Q00688 (Q00688 whole entry, looked up): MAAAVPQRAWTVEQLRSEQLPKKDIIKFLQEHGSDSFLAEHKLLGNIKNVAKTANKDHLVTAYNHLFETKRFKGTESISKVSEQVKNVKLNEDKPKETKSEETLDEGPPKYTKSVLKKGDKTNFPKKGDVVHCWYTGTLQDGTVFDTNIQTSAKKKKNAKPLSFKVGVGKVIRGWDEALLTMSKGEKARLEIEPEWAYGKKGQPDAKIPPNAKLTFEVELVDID
Sequence of UniProt Q5JWF2 (Q5JWF2 whole entry, looked up): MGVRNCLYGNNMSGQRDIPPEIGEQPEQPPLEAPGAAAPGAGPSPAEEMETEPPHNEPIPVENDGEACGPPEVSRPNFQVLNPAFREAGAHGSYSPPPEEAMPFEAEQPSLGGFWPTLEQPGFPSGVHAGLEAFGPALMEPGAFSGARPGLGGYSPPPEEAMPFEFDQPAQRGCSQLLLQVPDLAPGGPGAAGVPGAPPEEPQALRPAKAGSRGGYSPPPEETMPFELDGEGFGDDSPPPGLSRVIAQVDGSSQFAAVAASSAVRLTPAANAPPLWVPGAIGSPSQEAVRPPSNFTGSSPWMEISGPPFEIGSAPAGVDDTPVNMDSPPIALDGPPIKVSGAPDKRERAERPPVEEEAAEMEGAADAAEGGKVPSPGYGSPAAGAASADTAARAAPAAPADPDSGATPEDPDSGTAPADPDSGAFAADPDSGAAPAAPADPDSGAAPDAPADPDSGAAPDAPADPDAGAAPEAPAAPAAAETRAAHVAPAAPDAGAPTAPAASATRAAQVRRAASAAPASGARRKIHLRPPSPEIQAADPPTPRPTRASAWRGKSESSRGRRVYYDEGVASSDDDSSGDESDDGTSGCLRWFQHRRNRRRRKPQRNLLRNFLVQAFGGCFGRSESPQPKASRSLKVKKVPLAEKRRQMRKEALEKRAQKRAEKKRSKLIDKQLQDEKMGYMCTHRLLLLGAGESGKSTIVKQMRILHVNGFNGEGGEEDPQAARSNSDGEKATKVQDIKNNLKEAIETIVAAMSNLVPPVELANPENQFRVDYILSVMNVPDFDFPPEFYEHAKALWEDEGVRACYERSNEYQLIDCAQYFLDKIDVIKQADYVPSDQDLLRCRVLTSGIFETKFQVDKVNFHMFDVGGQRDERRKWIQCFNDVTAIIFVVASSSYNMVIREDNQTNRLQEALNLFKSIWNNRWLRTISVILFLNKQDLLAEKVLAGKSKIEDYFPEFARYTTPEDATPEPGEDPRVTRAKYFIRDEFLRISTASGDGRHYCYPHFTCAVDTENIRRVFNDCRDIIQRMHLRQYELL

Target | log2 fold change [1] | log2 fold change [2] | log2 fold change [3] | log2 fold change [4] | log2 fold change [5] | log2 fold change [6] | log2 fold change [7] | log2 fold change [8] | log2 fold change [9] | log2 fold change [10] | log2 fold change [11]
FANCD2 isoform 1 (UniProt Q9BXW9) | 0.087 | -0.189 | -0.304 | -0.034 | 0.022 | 0.187 | 0.11 | -0.109 | -0.034 | -0.039 | 0.002
GTF2A2 (UniProt P52657) | 0.023 | -0.028 | -0.038 | -0.008 | 0.03 | -0.044 | 0.058 | -0.008 | -0.014 | 0 | 0.014
GATA1 (UniProt P15976) | 0.009 | 0.012 | -0.018 | 0.059 | -0.084 | -0.164 | -0.166 | 0.065 | -0.039 | -0.096 | 0.102
HIC2 (UniProt Q96JB3) | -0.071 | -0.06 | 0.016 | 0.101 | -0.027 | -0.027 | -0.019 | 0.098 | 0.121 | -0.233 | 0.129
FDXR isoform 7 (UniProt P22570) | -0.03 | -0.044 | -0.083 | -0.082 | -0.006 | 0.084 | 0.031 | -0.034 | -0.197 | -0.11 | -0.032
FIBP (UniProt O43427) | -0.018 | 0.023 | 0.011 | -0.117 | -0.005 | -0.067 | 0.297 | -0.05 | -0.031 | -0.106 | 0.455
FBL (UniProt P22087) | 0.095 | 0.165 | 0.455 | 0.067 | -0.109 | 0.005 | -0.109 | 0.232 | 0.13 | -0.237 | 0.119
IFT80 isoform 3 (UniProt Q9P2H3) | 0.027 | 0.031 | -0.081 | 0.003 | -0.005 | 0.04 | 0.011 | -0.085 | -0.086 | -0.093 | -0.019
GMEB1 (UniProt Q9Y692) | 0.066 | -0.072 | -0.047 | 0.027 | 0.073 | 0.001 | 0.057 | 0.112 | -0.053 | -0.004 | -0.027
FKBP3 (UniProt Q00688) | 0.042 | 0.019 | 0.02 | 0.037 | 0.016 | 0.007 | 0.009 | -0.034 | -0.02 | 0.054 | -0.028
HNRNPH1 (UniProt P31943) | 0.052 | -0.023 | -0.075 | -0.059 | 0.118 | 0.168 | 0.09 | 0.024 | -0.105 | -0.074 | 0.108
GABPA (UniProt Q06546) | -0.05 | -0.057 | -0.203 | -0.042 | 0.108 | 0.138 | 0.139 | -0.007 | -0.13 | 0.008 | -0.01
H1FX (UniProt Q92522) | 0.248 | 0.165 | 0.153 | 0.118 | -0.072 | 0 | -0.122 | 0.078 | 0.227 | -0.12 | 0.02
FUCA2 (UniProt Q9BTY2) | 0.004 | -0.037 | -0.499 (active) | 0.013 | -0.03 | -0.033 | 0.042 | 0.032 | 0.032 | -0.551 (active) | -0.016
HDHD2 (UniProt Q9H0R4) | 0.091 | -0.016 | -0.023 | 0.048 | -0.01 | -0.018 | 0.033 | -0.007 | 0.131 | -0.012 | -0.069
GID4 (UniProt Q8IVV7) | -0.165 | -0.03 | -0.032 | -0.146 | 0.289 (active) | -0.074 | 0.006 | 0.118 | -0.017 | -0.052 | -0.021
FARS2 (UniProt O95363) | -0.006 | 0.003 | -0.222 | 0.012 | 0.028 | 0.073 | 0.022 | -0.027 | -0.11 | 0.005 | 0.011
IFT74 (UniProt Q96LB3) | 0.035 | 0.009 | 0.135 | 0.045 | -0.091 | 0.101 | 0.171 | -0.187 | -0.021 | 0.06 | 0.021
HEATR5B (UniProt Q9P2D3) | 0.01 | 0.012 | -0.152 | -0.028 | -0.03 | -0.008 | 0 | -0.053 | 0.083 | 0.056 | -0.025
IGF2BP2 (UniProt Q9Y6M1) | 0.014 | -0.051 | 0.237 | 0.045 | 0.015 | 0.128 | -0.178 | 0.16 | 0.155 | -0.208 | 0.24
FAM91A1 (UniProt Q658Y4) | -0.009 | -0.061 | -0.08 | -0.042 | -0.003 | 0.004 | -0.003 | 0.073 | -0.346 | -0.084 | 0.009
GLCCI1 (UniProt Q86VQ1) | -0.12 | 0.03 | -0.024 | 0.102 | 0.056 | 0.158 | 0.002 | -0.042 | 0.01 | -0.088 | 0.007
GTF2A1 (UniProt P52655) | -0.029 | 0.249 | 0.01 | 0.093 | -0.116 | -0.031 | -0.035 | 0.004 | -0.028 | 0.016 | 0.051
HMGCR isoform 3 (UniProt P04035) | 0.184 | -0.115 | 0.048 | -0.022 | 0.082 | -0.019 | -0.175 | -0.08 | 0.15 | 0.081 | -0.29
GNAS (UniProt Q5JWF2) | -0.133 | -0.009 | 0.002 | -0.004 | -0.058 | -0.022 | -0.043 | -0.018 | -0.007 | -0.045 | 0.052
FRA10AC1 isoform 3 (UniProt Q70Z53) | -0.069 | 0.114 | -0.121 | -0.077 | 0.019 | 0.065 | 0.08 | 0.129 | -0.091 | -0.232 | -0.003
HHEX (UniProt Q03014) | 0.04 | 0.084 | -0.054 | 0.568 (active) | 0.045 | 0.012 | 0.029 | -0.018 | 0.006 | -0.016 | -0.076
